Data: PubChem BioAssay (NCATS)
Results filed as inconclusive are left out. Where a call stands in place of a potency, no number is given. Active and inactive are the calls of the source. The call rests on the fitted dose curve; in most records, active means well fitted inhibition curve with a large enough effect; inconclusive means small, poorly fitted or top-dose-only effect; inactive means flat fitted curve, though single readings scatter.

Molecular target: Aldehyde dehydrogenase, mitochondrial (Homo sapiens) (UniProt P05091)
Assay: qHTS for Inhibitors of the Aldehyde Dehydrogenase Family (ALDH2) Primary screen (AID 2061308); further: nearly all actives have a fitted effect of over 55% in size
Settings: ALDH2 enzyme inhibition qHTS, 1536-well; series mostly up to 56 µM

Compound	Potency
CC(C)(C)CNc1ncnc2ccc(-c3ccc(CO)o3)cc12	inactive
Cc1cc2c(s1)c1cnn(Cc3c(F)ccc(Cl)c3F)c(=O)c1n2C	inactive
Cc1ccc(S(=O)(=O)Nc2cccc(C(=O)Nc3nc(-c4ccccc4)cs3)c2Cl)cc1	inactive
O=C(Nc1ccccc1F)c1ccc(O)c2ncccc12	inactive
COc1ccc(-c2ccc(Nc3nc(-c4ccncc4)nc4ccccc34)cc2F)cc1F	inactive
CCN1CCN(C(=O)CCN(CC(C)C)c2nc(-c3cccs3)nc3ccccc23)CC1	inactive
Oc1ccc(CNCc2ccc3c(c2)OCO3)c2cccnc12	inactive
O=C(Nc1ccc(O)c2ncccc12)c1ccccc1F	inactive
Cn1nnnc1Sc1ncnc2scc(-c3ccc(C(F)(F)F)cc3)c12	inactive
Cc1cc(C)nc(NC(=S)N2CCN(c3ccc(C(=O)O)cc3)CC2)c1	inactive
O=C1NC(=O)/C(=C/c2cccn2-c2ccc(P(=O)(O)O)cc2)N1	inactive
COc1cc(O)c(C(CC(=O)N2CC(C)OC(C)C2)c2ccc3c(c2)OCO3)c(OC)c1 (stereo not drawn)	inactive
COc1ccccc1-n1cnc2cc(C(=O)N3CCCCC3)ccc21	inactive
Cc1ccc(S(=O)(=O)NCC(=O)Nc2nc(-c3ccccc3)cs2)cc1	inactive
Cn1c2cc(Br)sc2c2cnn(Cc3ccccc3F)c(=O)c21	inactive
COc1cc(OC)cc(-c2nnc3n2N=C(c2cc(OC)ccc2OC)CS3)c1	inactive
O=C(Nc1ccc(F)c(C(F)(F)F)c1)Nc1ccc(-c2ccncc2)s1	inactive
Cc1cc(C)nc(NC(=S)N2CCN(c3cccc(S(C)=O)c3)CC2)c1 (stereo not drawn)	inactive
